Source: PubChem BioAssay (National Center for Advancing Translational Sciences (NCATS))
Marburg entry inh: qHTS for inhibitors of binding or entry into cells for Marburg Virus; Marburg virus pseudotyped entry inhibition, cell reporter; Potency, µM (top dose mostly 37.8 µM), for the others: at the highest dose activity change, negative = inhibition, most hits filed as inhibitors; 300,000 tested, 1.8% active; AID 540276, 2011; calls by dose curve; tested in HEK293 cells; also: potency is read from the fitted curve at half-maximal effect
Vaccinia Venus: qHTS for Stage-Specific Inhibitors of Vaccinia Orthopoxvirus: Venus Reporter Primary qHTS | Vaccinia virus Venus reporter expression, fluorescence | Potency, µM (doses to about 36.5 µM), for the others: top-dose activity change, negative = inhibition, actives largely listed as inhibitors | 330,000 tested, 0.46% active; calls by dose curve; tested in A549 cells; also: potency is read from the fitted curve at half-maximal effect; nearly all actives have a fitted effect of over 30% in size
Lassa entry inh: qHTS for Inhibitors of binding or entry into cells for Lassa Virus. Lassa virus pseudotype entry inhibition, cell reporter. Potency, µM (titrated, usually from 37.9 µM), for the others: at the highest dose activity change, negative = inhibition, hits mostly inhibitors. 300,000 tested, 1.2% active; calls by dose curve; tested in HEK293 cells; also: potency is read from the fitted curve at half-maximal effect; nearly all actives have a fitted effect of over 50% in size
FMDV inh: High Throughput Screening for Foot and Mouth Disease Virus Antivirals | FMDV antiviral cell-based qHTS | Potency, µM (highest dose often 57.9 µM), for inactives: at the top dose activity change, negative = inhibition, hits mostly inhibitors | 410,000 tested, 1.2% active | AID 1159524, 2015; calls by dose curve; tested in HEK293T cells; also: read-out not given here; potency is read from the fitted curve at half-maximal effect; nearly all actives have a fitted effect of over 45% in size
Vaccinia mCherry: qHTS for Stage-Specific Inhibitors of Vaccinia Orthopoxvirus: mCherry Reporter Primary qHTS; Vaccinia virus mCherry reporter infection, fluorescence; Potency, µM (series often up to 36.5 µM), for the others: at the top dose activity change, negative = inhibition, hits mostly inhibitors; 310,000 tested, 0.63% active; calls by dose curve; tested in A549 cells; also: potency is read from the fitted curve at half-maximal effect; nearly all actives have a fitted effect of over 35% in size
HCMV antiviral: qHTS Assay for inhibitors of the human cytomegalovirus (HCMV); activity change, negative = inhibition, % at 57.5 µM; AID 1259415, 2018; HFF cells, HCMV-luciferase reporter, 72 h; stronger effect = lower value; 410,000 tested, 4.5% active; in the data active = activity change below about -60%; inconclusive = no clear call, values can overlap the other calls; inactive = above about -39%
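HFF cells seeded 16 h at 37C, treated with compounds, infected with luciferase-reporter HCMV at MOI 1 PFU/cell; luciferase read at 72 h post infection, normalized to buffer-only and Salinomycin controls.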
Active calls of the source: *; i = inactive; ? = inconclusive; nt = no result given; + = active, no number; ! = a repeat was not active; [ ] = another dose, or the depositor's remark. Sampled rows, rich in hits. Any-hit rate of the full collection: about 6.5%. % is scaled to controls: 0 for no effect and ±100 for the full control effect.

SMILES	Marburg entry inh	Vaccinia Venus	Lassa entry inh	FMDV inh	Vaccinia mCherry	HCMV antiviral
CCOC(=O)N1CCc2c(sc3c2C(=O)NC(c2ccccc2)N3)C1 (centres undefined)	3.2µM*	-27%	?	?	nt	nt
O=C(c1c[nH]c(C(=O)C(Cl)(Cl)Cl)c1)c1c(F)cccc1F	9%[46.1 µM]	-12%	-16%[46.1 µM]	0%	-10%	-80*
O=C(Nc1ccc(F)cc1)C1CC(=O)n2cnnc2N1 (centres undefined)	-3%[46.1 µM]	-8%	9%[46.1 µM]	11%	i	-31
CCn1cc(CNC(=O)C2CCC(=O)N(CCc3cccc(F)c3)C2)cn1 (centres undefined)	23%	-5%	25%	-9%	i	-35
Cc1ccc(-n2ncc(C(=O)Nc3ccc4c(c3)OCCO4)c2C2CCN(C(=O)OC(C)(C)C)CC2)cc1C	nt	-14%	?	0%	-6%	+
CCCN(CCC)CC(O)Cn1cc(/C=C/C(=O)c2ccc(C)cc2)c2ccccc21 (centres undefined)	?	?	?	0%	?	-107*
C/C(=N/NC(=O)c1cc(C)[nH]n1)c1ccncc1	14%[46.1 µM]	1%	?	24%	-21%	27
C(=C\c1nccc2ccccc12)/c1ccc(N2CCOCC2)cc1	nt	-17%	nt	nt	-26%	nt
Cc1ccc(Nc2ccc(N3CCN(C(=O)c4cccc([N+](=O)[O-])c4)CC3)nn2)cc1	nt	-24%	-9%[46.1 µM]	-8%	?	-62*
COc1ccc(NS(=O)(=O)c2cc(NC(=O)c3cnccn3)ccc2N2CCCC2)cc1	-11%	?	-27%	43%	-27%	?
Cc1cc(NC(=O)CSc2nnnn2-c2ccccc2C)no1	-18%	-21%	1%	-14%	-15%	-113*
COc1ccc2c(c1)Cc1sc(NC(=O)c3ccc(Cl)cc3)nc1-2	?	?	3%[46.1 µM]	-19%	?	-63*
O=C(Nc1cccc(S(=O)(=O)N2CCOCC2)c1)c1ccc2c(=O)n3c(nc2c1)CCCCC3	?	?	?	?	?	-84*
Cc1ccc(NC2=CC(=O)C(=O)c3ccccc32)c(C)c1	nt	nt	nt	?	nt	-96*
CCc1cccc2c(C(=O)CN3C(=O)NC(C)(c4cccc5ccccc45)C3=O)c[nH]c12 (centres undefined)	?	?	?	?	?	54
CC(=O)c1cccc(NC(=O)c2sc(-n3nc(C)c(Cc4ccc5c(c4)OCO5)c3C)nc2C)c1	?	?	-18%[46.1 µM]	?	-19%	15
Cc1ccc(NC(=O)c2cc([N+](=O)[O-])ccc2N2CCOCC2)cc1C	7.1µM*	-13%	-14%[46.1 µM]	2%	-17%	?
O=[N+]([O-])c1ccc(C(O)CN2CCOCC2)cc1 (centres undefined)	15%[46.1 µM]	-4%	4%	-3%	12%	30
Cc1cc(C)c2c(c1)OC(=O)CC2c1ccccc1C (centres undefined)	nt	-2%	nt	-3%	-2%	3
CCCCCCC[C@@H](C/C=C/CCC(=O)N(C)C/C(=C/Cl)C/C(=C\C(=O)N1CC(OC)=CC1=O)OC)OC	nt	?	nt	?	10µM*	?
Cc1nn(C)c(Oc2ccccc2)c1CCNC(=O)CC(C)C	-18%[46.1 µM]	-11%	-9%	-13%	i	-2
Cc1ccc(C(=O)O)cc1N1C(=O)c2cccc3c([N+](=O)[O-])ccc(c23)C1=O	nt	nt	nt	?	nt	-100*
CCC(=O)N1CCc2cc(Br)cc(S(=O)(=O)NCCCN(C)Cc3ccccc3)c21	?	-11%	18%	2%	i	-67*
CN1/C(=C/C(=O)c2nc(S(C)(=O)=O)ncc2Cl)C(C)(C)c2ccccc21	?	?	16µM*	10µM*	28µM*	nt
Cn1ncc([N+](=O)[O-])c1C(=O)Nc1cccc2ccccc12	?	0%	9%[46.1 µM]	13%	-18%	-63*
SMILES	Marburg entry inh	Vaccinia Venus	Lassa entry inh	FMDV inh	Vaccinia mCherry	HCMV antiviral
CC(C)NC(=O)N[C@H]1CC[C@H](CC(=O)NCc2ccc(Oc3ccccc3)cc2)O[C@@H]1CO	nt	-23%	nt	-15%	-10%	1
O=C1c2cccc3cccc(c23)C(=O)N1CCN1CCN(C(=S)Nc2ccc(Cl)cc2)CC1	9%	-4%	1%	14%	-15%	4
CCOC(=O)[C@@H](C)N(Cc1ccc(OC)cc1)S(=O)(=O)N(Cc1ccccc1)[C@H](C(=O)OC)C(C)C	0%	?	nt	-21%	-24%	-79*
Cc1ccc(NC(=O)NCc2ccc3[nH]c(C)cc3c2)cc1	nt	8%	nt	37%	-1%	-84*
Cc1cc(-c2nnc3n2N=C(c2ccccc2)CS3)n[nH]1	0%[14.2 µM]	-19%	-17%	-6%	-12%	-18
Clc1ccc2c(c1)-c1ccccc1C1=NCCN12	nt	?	nt	?	?	-96*
O=C(NCc1cccs1)c1nn(-c2ccccc2F)nc1CO	12%[46.1 µM]	-25%	-26%[46.1 µM]	?	-23%	-66*
Cc1cc(C(=O)Nc2cccc(-c3nc(CNC(=O)c4cc5ccccc5[nH]4)c(C)o3)c2)c(C)o1	nt	-7%	nt	17%	-1%	nt
Cc1cc(NC(=O)CSc2nc(CCC3CCCC3)nc3ccccc23)no1	5%	nt	10%	?	nt	?
CCC[n+]1c(/C=C/c2c(OC)cc(OC)cc2OC)ccc2ccccc21	nt	106%	nt	nt	10µM*	nt
O=C(NCC(=O)N1CCN(S(=O)(=O)c2ccccc2F)CC1)c1ccc(Br)o1	1%	-2%	11%	-11%	-6%	16
Clc1ccc2c(c1)CNc1c(ncnc1N1CCOCC1)O2	-1%	10µM*	-14%	?	nt	4
CCN(CC)CCNC(=O)C1=C(OC)CC(N)=C(Cl)C1	14%	nt	nt	nt	nt	nt
Cn1nnnc1Sc1ncnc2scc(-c3cccc4c3sc3ccccc34)c12	nt	nt	nt	28µM*	nt	-92*
Cc1c(C)c2c(c(C)c1O)CC[C@@](C)(CCC[C@H](C)CCC[C@H](C)CCCC(C)C)O2	nt	-18%	nt	-19%	-2%	104
O=C(CSc1ccc(-c2ccccn2)nn1)Nc1ccc(F)c(F)c1	-23%	?	?	-28%	?	-90*!
Cn1c2c(c(=O)n(C)c1=O)C(C(F)(F)F)(C(F)(F)F)N=C(c1ccccc1Cl)N2	?	nt	5%	?	nt	-10
CN(C)c1ccc(-c2ccc3ncnc(-n4ccnc4)c3c2)cc1	nt	nt	nt	-2%	nt	nt
O=C1CCC[C@H]2[C@@H](Cc3ccccc3)[C@@H](NS(=O)(=O)c3ccccc3)CC[C@]23CCCN13	nt	nt	nt	nt	nt	-21
Clc1ccc(Sc2cc(Cl)c(-c3ccccc3)nn2)cc1	?	-19%	-22%	-10%	nt	98
O=C(O)C1C2CCC(O2)C1C(=O)Nc1ccc(F)c(Cl)c1 (centres undefined)	nt	nt	nt	6%	nt	-2
NCCCCCc1nnc(SCc2cccc(Cl)c2)o1	-22%	nt	-27%	-15%	nt	-36
Cc1ccc2c(c1)NC(=O)C(CC(=O)NC1CCCCC1C)O2 (centres undefined)	1%	8%	-8%	-19%	-5%	-8
COCCNC(=O)c1cc2oc3ccccc3c2n1C	22%	nt	-5%	0%	nt	42
Cc1nc([N+](=O)[O-])c(Br)n1Cc1ccc(Cl)c(Cl)c1	nt	nt	nt	18µM*	nt	52
